From PubChem BioAssay AID504332 (National Center for Advancing Translational Sciences (NCATS), 2011)
Hit rate of the full screen: of about 350,000 compounds, about 31,000 (8.9%) were called active. Not shown: some 15% with an inconclusive outcome. Calls follow the shape of the dose curve; as a rule, active = well fitted inhibition curve with a large enough effect; inconclusive = small, poorly fitted or top-dose-only effect; inactive = no such curve, though single readings can be large or run the other way. Shown is part of a subset that was picked to be rich in actives. A call without a number means that no potency is given here.

target: Histone-lysine N-methyltransferase EHMT2 (Homo sapiens) (UniProt Q96KQ7); experiment: qHTS Assay for Inhibitors of Histone Lysine Methyltransferase G9a; details: G9a H3K9 monomethylation, AlphaScreen, 2 h; series mostly up to 59 µM; also: nearly all actives have a fitted effect of over 75% in size
Outline: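 G9a (20 nM) was preincubated 15 min with compound, then reacted 2 h at room temperature with 500 nM biotin-H3K9 peptide and 20 µM SAM. Monomethyl-H3K9 detected by AlphaScreen using anti-H3K9me1 antibody.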
Potency is read from the fitted curve at half-maximal effect.

Chain of Histone-lysine N-methyltransferase EHMT2 (Homo sapiens) (Q96KQ7 913-1193 limits assumed): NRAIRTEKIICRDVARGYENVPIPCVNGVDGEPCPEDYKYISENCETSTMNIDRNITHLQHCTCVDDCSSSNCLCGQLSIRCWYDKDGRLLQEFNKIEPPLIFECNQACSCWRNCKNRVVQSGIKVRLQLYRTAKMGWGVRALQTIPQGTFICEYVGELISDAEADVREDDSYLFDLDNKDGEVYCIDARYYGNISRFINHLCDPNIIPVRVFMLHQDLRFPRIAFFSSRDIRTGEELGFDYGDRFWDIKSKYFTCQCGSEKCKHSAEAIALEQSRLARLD

Row | SMILES | Potency | activity, negative = inhibition
1 | O=C1c2ccccc2C(=O)N1c1cccc2ccccc12 |  | 2.93% [at 102 µM] (inactive)
2 | Cc1ccc(OCC(=O)OCc2cc(=O)n3nc(C4CC4)sc3n2)cc1C | inactive | 
3 | CN1CCN(c2ccc(NC(=O)c3ccccc3)cc2)CC1 |  | -20.6% [at 102 µM] (inactive)
4 | Cc1cccc(C(=O)Nc2nnc(S(=O)(=O)N3CCCCCC3)s2)c1 | inactive | 
5 | O=C(COc1ccc(/C=N/NS(=O)(=O)c2ccccc2)cc1)NCCc1ccccc1 |  | -4.68% [at 2.33 µM] (inactive)
6 | CCc1ccc(Sc2cc(C(=O)NCCCOC(C)C)c3ccccc3n2)cc1 | inactive | 
7 | O=C(/C=C/c1ccccc1)c1ccoc1 |  | 10.3% [at 12.7 µM] (inactive)
8 | CSc1ccc(CCNC(=O)c2cc(C)nc3c2c(C)nn3-c2cccc(F)c2)cc1 | inactive | 
9 | CC(C)OC(=O)CN1CCN(c2ccc(Cl)cc2)CC1 |  | 1.33% [at 102 µM] (inactive)
10 | CCOC(=O)c1ccc(NC(=O)c2c(NCc3cccc(OC)c3)sc3c2CCC3)cc1 | 7.94 µM (active) | 
11 | CCCC1(C(=O)OCC)NC(c2ccc(N(C)C)cc2)C2C(=O)N(c3ccc4c(c3)OCCO4)C(=O)C21 (stereo not given) | 8.91 µM (active) | 
12 | COCCNC(=O)c1ccc2nc(Cc3ccc(OC)c(OC)c3)oc2c1 |  | 42.5% [at 102 µM] (inactive)
13 | Cc1ccccc1OCC(=O)Nc1c(C(=O)Nc2ccccc2F)oc2ccccc12 | inactive | 
14 | COc1cccc(-n2ccn(CC(=O)NCc3ccc(C)cc3)c(=O)c2=O)c1 | inactive | 
15 | O=C(COc1ccc(Cl)cc1)Nc1ccc2c(c1)OCO2 |  | 18.4% [at 102 µM] (inactive)
16 | COc1ccc(NC(=O)COCc2cc(-c3ccco3)on2)cc1 | inactive | 
17 | Cc1cccc(NC(=O)c2ccc(COc3ccccc3[N+](=O)[O-])o2)n1 |  | -23.8% [at 102 µM] (inactive)
18 | CCCn1c(NCc2ccccc2F)nc2ccccc21 | inactive | 
19 | CCC1CCCCN1S(=O)(=O)c1ccc(NC(=O)c2cc(=O)c3ccccc3o2)cc1 (stereo not given) | inactive | 
20 | COc1ccc(CCC(=O)NCc2ccc3c(c2)CCN3C(=O)c2ccc(F)cc2)cc1 | inactive | 

Row | SMILES | Potency | activity, negative = inhibition
21 | CCCN1CN=C(NS(=O)(=O)c2ccc(NC(C)=O)cc2)NC1 | inactive | 
22 | O=c1[nH]c(N2CCOCC2)nc2ccccc12 | inactive | 
23 | O=C(OCC(=O)N1CCCC1=O)c1cc(S(=O)(=O)N2CCOCC2)ccc1Cl | inactive | 
24 | COc1ccc(OC)c(CNC(=O)Cn2nc(C)c3c(C)n(-c4ccccc4)nc3c2=O)c1 | inactive | 
25 | COc1ccc(-c2nnc(SCc3cccnc3)o2)cc1 | inactive | 
26 | Cn1ccsc1=NC(=O)c1cc(S(=O)(=O)N2CCOCC2)ccc1Cl | inactive | 
27 | CC(C)c1nc(N2CCOCC2)c(C#N)c2c1COC(C)(C)C2 | inactive | 
28 | CCCCN(C)CCCNC(=O)c1cc(-c2cccs2)nc2ccccc12 | inactive | 
29 | O=C(Cc1ccc(Cl)cc1)NCc1nc(-c2ccccc2)no1 | inactive | 
30 | COc1ccc(CNc2nc(-c3ccc(Cl)cc3)nn2C(=O)c2ccccc2)cc1 | inactive | 
31 | CC(CCCc1ccccc1)NC(=O)c1nn(-c2ccc(Cl)cc2)nc1CO (stereo not given) | inactive | 
32 | Nn1c(SCC(=O)Nc2nccs2)nnc1-c1ccco1 | 28.2 µM (active) | 
33 | Cc1cccc(C)c1NC(=O)COC(=O)c1ccccc1O |  | 16.4% [at 102 µM] (inactive)
34 | Cc1[nH]c2ccc(S(N)(=O)=O)cc2c1C | inactive | 
35 | Cc1cnc(C)c(N2CCN(C(=O)C3CCC(=O)N(CCc4cccc(F)c4)C3)CC2)n1 (stereo not given) | inactive | 
36 | COc1ccc(OCCNC(=O)c2cc(C3CC3)nc3c2cnn3C(C)C)cc1 | inactive | 
37 | CN(C)c1ccc(-n2cccc2/C=C2/SC(=Nc3ccc(F)cc3)NC2=O)cc1 | inactive | 
38 | Cn1c(=O)cc(OCC(=O)N2CCN(c3ccccc3)CC2)c2ccccc21 | inactive | 
39 | CC(C)(C)c1ccc(C(=O)N2CCC(c3nc(-c4ccc(S(=O)(=O)N5CCCC5)cc4)no3)CC2)cc1 | inactive | 
40 | CC(C)(C)NC(=O)CSc1nnc(NC(=O)CCc2ccccc2)s1 | inactive | 

Row | SMILES | Potency | activity, negative = inhibition
41 | COc1ccc(-n2cnc3cc(NCc4ccco4)ccc32)cc1 | 44.7 µM (active) | 
42 | COc1ccc(NC(=S)Nc2ccc(S(N)(=O)=O)cc2)c(C)c1 |  | -45.2% [at 102 µM] (inactive)
43 | Cc1ccc(CN2CCN(Cc3cn(C)nc3-c3ccccc3)CC2CCO)o1 (stereo not given) |  | 2.66% [at 102 µM] (inactive)
44 | CCOc1ccc(NC(=O)c2cc(S(=O)(=O)N3CCCC3)c[nH]2)cc1 | inactive | 
45 | O=c1cc(CO)oc(C(Nc2cccc(C(F)(F)F)c2)c2ccccn2)c1O (stereo not given) | 1.26 µM (active) | 
46 | CCOC(=O)C1=C(c2ccccc2)NC(=S)NC1c1ccc(Cl)cc1 (stereo not given) |  | -11.4% [at 12.7 µM] (inactive)
47 | Cc1cc(N2C(=O)C(O)=C(C(=O)c3ccc(C)o3)C2c2ccc(OCc3ccccc3)cc2)no1 (stereo not given) | 31.6 µM (active) | 
48 | COc1ccc([N+](=O)[O-])cc1C1NN=C(c2cccc3ccccc23)S1 (stereo not given) | 28.2 µM (active) | 
49 | O=C(O)c1ccc(N/N=C/c2ccc3ncccc3c2)cc1 | 10 µM (active) | 
50 | COC(=O)c1ccc(NC(=O)CSc2nnc(Cc3cccn3C)n2-c2ccc(F)cc2)cc1 | 44.7 µM (active) | 
51 | CN(C(=O)Cn1nnc(-c2ccc(F)cc2)n1)C1CCS(=O)(=O)C1 (stereo not given) |  | 14.1% [at 12.7 µM] (inactive)
52 | O=C(NCc1ccc(Cl)cc1)c1cc2c(nc3sccn32)s1 | 35.5 µM (active) | 
53 | COc1ccc(CCc2nc(-c3cccs3)no2)cc1 | inactive | 
54 | COC(=O)c1ccccc1NC(=O)c1cncc(Br)c1 | inactive | 
55 | CC(C)(C)c1ccc(OCC(=O)N2CCC(c3nc4ccccc4s3)CC2)cc1 | inactive | 
56 | O=C(Cc1ccc(Cl)cc1)NC(=S)Nc1ccccc1O | inactive | 
57 | Cc1csc(=O)n1CC(=O)OCC(=O)N(CC(C)C)c1c(N)n(Cc2ccccc2)c(=O)[nH]c1=O | inactive | 
58 | COc1cc(/C=C(\C#N)c2nc3c(s2)CC(C)CC3)ccc1O (stereo not given) | 50.1 µM (active) | 
59 | CCn1c(SCC(=O)NC2CC2)nnc1-c1ccncc1 | inactive | 
60 | CC(=O)N1CCOc2ccc(S(=O)(=O)N3CCN(c4cccc(C(F)(F)F)c4)CC3)cc21 |  | 2.97% [at 102 µM] (inactive)
